Screening data from PubChem.
Hits are enriched below; roughly 19% of the tested compounds scored in any of these assays.
HT1080NT lethal: qHTS for induction of synthetic lethality in tumor cells producing 2HG: qHTS for the HT-1080-NT fibrosarcoma cell line | HT-1080-NT fibrosarcoma viability, CellTiter-Glo ATP luminescence, 48 h | Potency, µM (series often up to 46.1 µM), without a hit: top-dose activity, negative = less viability, usual class: cytotoxic | hit rate 1.6% among 360,000;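 further: NT is the 2HG producing partner of a matched IDH1 knockdown line; potency means the concentration at half of the fitted maximal effect; 0% = DMSO-treated cells and -100% = media-only wells without cells; nearly all actives have a fitted effect of over 55% in size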
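Compounds were tested in concentration-response format on HT-1080-NT cells for 48 hours at 37 degrees C. Cell viability came from CellTiter-Glo luminescence; curves were classified by r2, response magnitude and activity.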
DT40 TDP1 no CPT: qHTS for Inhibitors of human tyrosyl-DNA phosphodiesterase 1 (TDP1): qHTS in cells in absence of CPT; DT40 Tdp1-/- hTDP1 cells, no CPT, ATP luminescence, 48 h; Potency, µM (doses to about 46.2 µM), for the others: at the highest dose activity change, negative = growth inhibition, most hits filed as inhibitors; hit rate 15% among 420,000; further: potency means the concentration at half of the fitted maximal effect; nearly all actives have a fitted effect of over 55% in size
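Compound effects on proliferation are scored in DT40 Tdp1-/-;hTDP1 cells in the absence of CPT. ATP levels (CellTiter-Glo luminescence) are recorded after a ≥48 hr, 37 °C incubation.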
HT1080 IDH1KD tx: qHTS for induction of synthetic lethality in tumor cells producing 2HG: qHTS for the HT-1080-IDH1KD cell line. HT-1080 IDH1 knockdown viability, ATP luminescence, 48 h. Potency, µM (series often up to 46.1 µM), inactives show at the top dose activity, negative = toxicity, actives largely listed as cytotoxic. hit rate 2% among 360,000. AID 686971, 2013;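 further: potency means the concentration at half of the fitted maximal effect; 0% = DMSO wells and -100% = cell-free medium wells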
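HT-1080-IDH1KD cells (IDH1 knocked down), 750/well in RPMI with 5% FBS, treated with compound 48 h at 37 degrees C. Viability by CellTiter-Glo luminescence, normalised to DMSO and no-cell wells; concentration-response curves classed.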
IL-1B inflam inh: qHTS for Inhibitors of Inflammasome Signaling: IL-1-beta AlphaLISA Primary Screen; AID 743279, 2014; THP-1 LPS/ATP IL-1B secretion, AlphaLISA, 16 h; hits give low values; activity change, % at 57.5 µM; hit rate 4.7% among 360,000; in the data active means activity change below about -50%; inconclusive means mostly about -30% to -49%
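Secreted IL-1B measured by AlphaLISA bead assay after 16 h compound exposure of THP-1 cells; compounds (final up to 57.5 uM) added 1 h before LPS (250 ng/mL) and ATP (1.25 mM) stimulation; lower signal means less secretion.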
TDP1 cell CPT: qHTS for Inhibitors of human tyrosyl-DNA phosphodiesterase 1 (TDP1): qHTS in cells in presence of CPT | chicken DT40 Tdp1-/-;hTDP1 cells + 20 nM CPT, ATP luminescence, 48 h | Potency, µM (highest dose often 46.2 µM), for inactives: at the top dose activity change, negative = growth inhibition, most hits filed as inhibitors | hit rate 12% among 420,000; further: potency means the concentration at half of the fitted maximal effect; nearly all actives have a fitted effect of over 55% in size
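Cell growth measured by CellTiter-Glo luminescence after a minimum 48 h, 37 C compound exposure with 20 nM CPT in Tdp1-knockout DT40 cells stably expressing hTDP1, seeded 400/well; qHTS titration format.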
The depositor's hits bear a star; u = inconclusive; x = not tested or not shown; ! = repeats disagree. Unless noted, the call rests on the fitted dose curve; in most records, active means well fitted curve in the direction sought with a large enough effect; inconclusive means small, poorly fitted or top-dose-only effect, or another doubt; inactive means no such curve, though single readings can be large; an effect the other way counts as inactive or inconclusive. Unless noted, on the % scale 0 is the no-effect control and ±100 the full control effect.

SMILES | HT1080NT lethal | DT40 TDP1 no CPT | HT1080 IDH1KD tx | IL-1B inflam inh | TDP1 cell CPT
C=CCNCCCCOc1ccc(Br)cc1C | -17% | u | -29% | -27 | u
COc1cc(-c2ccc3c(=O)c4ccccc4n(C)c3c2)cc(OC)c1OC | u | 12µM* | u | u | 16µM*
CCOC(=O)N1CCN(C(=O)c2ccc(-n3c(C)ccc3C)cc2)CC1 | -9% | 15µM* | -12% | u | u
Oc1ccc(NCc2ccccc2OCc2ccccc2Cl)cc1 | x | 5.2µM* | x | x | 15µM*
Cc1cn(C2CC(O)C(CO)O2)c(=O)n(Cc2ccccc2)c1=O (configuration not stated) | 1% | -23% | 0% | 47 | u
CCOC(=O)c1sc(NC(=O)/C=C/c2cnn(C)c2C)c(C(=O)OC(C)C)c1C | 14% | u | 8% | -3 | u
Cc1ccc(S(=O)(=O)CCC(=O)OCC(=O)NCCc2ccccc2)cc1 | 4% | -2% | 10% | 5 | 11%
CCOc1ccc2cc(C(=O)c3ccccc3)c(=O)oc2c1 | 9% | -23% | 6% | -1 | -1%
O=C(COc1ccc2ccccc2c1Br)Nc1cccnc1 | -10% | u | -12% | u | 16µM*
O=C(NCc1cccnc1)C1CCC(CNS(=O)(=O)c2cccc3nsnc23)CC1 (configuration not stated) | 9% | 1% | 0% | -4 | -16%
O=C(Nc1c[nH]c(=O)[nH]c1=O)c1cccc([N+](=O)[O-])c1 | -7% | -11% | -1% | 12 | u
O=C(/C=C/c1ccc(S(=O)(=O)N2CCOCC2)cc1)NC(=S)Nc1ccc(N2CCOCC2)cc1 | -2% | u | -7% | -76* | 4%
CN(C)CCN1C(=O)c2ccccc2C1=O | -2% | -12% | -1% | 45 | 0%
COc1ccccc1-c1nc2c3ccccc3nc(=S)n2[nH]1 | 1% | -30% | -9% | 0 | u
Cc1c(NC(=O)/C=C/c2ccc(S(=O)(=O)N3CCOCC3)cc2)c(=O)n(-c2ccccc2)n1C | 15% | -3% | 9% | 35 | 4%
COc1ccccc1C(=O)NNC(=O)c1cc2ccccc2cc1O | u | 18µM* | u | 79 | 13µM*
COc1ccc(CC(C)CC(=O)Nc2ccc(OC)cc2)cc1 (configuration not stated) | -3% | u | -6% | -8 | 1%
CCS(=O)(=O)Nc1ccc(-c2nnc(SCC(=O)OC)o2)cc1 | 8% | -47% | 7% | -85* | -5%
O=S(=O)(c1ccccc1)N1CCN=C1SCc1cccc(Cl)c1 | -10% | 21µM* | -17% | 0 | u
COc1ccc(C)cc1S(=O)(=O)N1CCN(c2cccc(Cl)c2)CC1 | x | u | x | x | 21µM*
Cn1nnnc1SCC(=O)N(C1CCCCC1)C1CCCCC1 | 2% | 18µM* | -6% | -10 | 16µM*
Cn1cc(C(=O)N2CCN(c3cccc(Cl)c3)CC2)c(=O)c2cc(S(=O)(=O)N3CCOCC3)ccc21 | -2% | 9% | 6% | 20 | 8%
CCCc1cc(=O)[nH]c(SCC(=O)N2CCC(C)CC2)n1 | -3% | 10% | -2% | 18 | 8%
COc1cccc(CN2CCC2(C)C(=O)Nc2cccc(NS(C)(=O)=O)c2)c1OC (configuration not stated) | -8% | 23µM* | 0% | -5 | 18µM*
Cc1ccc(/C=C/c2onc(C)c2S(=O)(=O)N2CCC(C(=O)N3CC(C)Oc4ccccc43)CC2)cc1 (configuration not stated) | x | 12µM* | x | x | 18µM*
SMILES | HT1080NT lethal | DT40 TDP1 no CPT | HT1080 IDH1KD tx | IL-1B inflam inh | TDP1 cell CPT
CCOC(=O)N1CCN(Cc2nc3cc([N+](=O)[O-])ccc3n2C)CC1 | -17% | -18% | -7% | 37 | -1%
C=CC(=O)Nc1cc2c(Nc3ccc(F)c(Cl)c3)ncnc2cc1OCCCN1CCOCC1 | x | 4.7µM* | x | x | 5.3µM*
Cc1cc(F)ccc1S(=O)(=O)N1CCCOC1CNC(=O)C(=O)NCCc1c[nH]c2ccccc12 (configuration not stated) | -2% | u | -4% | u | 16µM*
CC(c1ccco1)N(C(=O)c1cccs1)c1ccccn1 (configuration not stated) | -1% | -14% | 7% | -8 | -10%
[O-][N+]1=c2ccc(Nc3ccccc3)cc2=NC12CCCCC2 | u | 4.1µM* | 16µM* | -98* | 3.7µM*
CN(C)c1ccc(CNc2ccc3c(c2)ncn3C)cc1 | -8% | 23µM* | u | -59* | 15µM*
C/C(=N\NC(=S)Nc1c(C)cccc1C)c1ccc(OC(F)F)cc1 | u | 9.2µM* | u | -13 | 10µM*
COC(=O)c1cc(C(=O)c2cc(F)ccc2O)cn2c(=O)c3c(C)c(C)sc3nc12 | -1% | -24% | 0% | -6 | 4.1µM*
Cc1ccc(C(=O)N2CCN(c3ccc([N+](=O)[O-])c(NCc4ccco4)c3)CC2)cc1 | 0% | 16µM* | -1% | -26 | u
CSc1cccc(NC(=S)Nc2ccc(F)cc2)c1 | -4% | u | 5% | -2 | 23µM*
COCCCNC(=O)C[C@@H]1C[C@@]2(C(=O)OC)CCCCC=C2N(CCc2ccc(OC)c(OC)c2)C1=O | -2% | u | 16% | 24 | -15%
Cc1ccc(-c2cn(-c3ccc(Cl)cc3)c(S(=O)(=O)CC(=O)Nc3ccccc3)n2)cc1 | x | u | x | x | 26µM*
Cc1ccc(OCC(=O)Nc2nc(-c3ccc(Br)cc3)ns2)cc1 | x | u | x | x | -30%
O=C(CSc1nc2ccc(Nc3nc(N4CCOCC4)nc(N4CCOCC4)n3)cc2s1)N1CCOCC1 | -4% | 18µM* | -2% | -13 | 21µM*
O=C(/C=C/c1ccccc1)CC(=O)c1ccccc1 | 0% | u | -3% | -18 | u
CC1(C)OC2C(CO)OC(n3cnc4c(=S)nc(N)[nH]c43)C2O1 (configuration not stated) | u | 15µM* | -7% | 18 | 12µM*
